# BCR signal inh: qHTS Assay to Find Inhibitors of Chronic Active B-Cell Receptor Signaling | ABC-DLBCL IkBa-CBG/CBR reporter, luminescence ratio, 4 h | Potency, µM (series often up to 46.1 µM), without a hit: at the top dose activity change, negative = inhibition, most hits filed as inhibitors | hit rate 0.05% among 340,000 | AID 493014, 2011; active = well fitted inhibition curve with a large enough effect in the signal ratio, with a control signal flat, not every such curve was filed as active; inconclusive = small, poorly fitted or top-dose-only effect, or effect the other way, or a change in a side signal; the % refers to the signal ratio;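 also: plate controls were basal doxycycline-induced cells for no effect and cells given 10 µM MG132 for full effect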
#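 Compounds up to 46 uM were incubated four hours with TMD8 cells whose green CBG68 luciferase is fused to IkappaBalpha; red CBR luminescence normalised the signal, and concentration-effect curves were fitted to fusion, red and ratio data.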
# Pin1 inhibitor: qHTS Assay to Find Inhibitors of Pin1; Peptidyl-prolyl cis-trans isomerase NIMA-interacting 1 (Homo sapiens), Q13526; hit rate 0.009% among 390,000; AID 504891, 2011; Pin1 FP peptide displacement, HiFluor488, 10 min; Potency, µM (titrated, usually from 115 µM), without a hit: at the highest dose activity, negative = inhibition, usual class: inhibitors; active = well fitted inhibition curve with a large enough effect in the polarisation, with a control signal flat, not every such curve was filed as active; inconclusive = small, poorly fitted or top-dose-only effect, or effect the other way, or a change in a side signal; inactive = no such curve, though single readings can be large or run the other way; the % refers to the polarisation; also: % is scaled to controls: 0 for no effect and ±100 for the full control effect
# Target sequence (Q13526 whole entry, looked up): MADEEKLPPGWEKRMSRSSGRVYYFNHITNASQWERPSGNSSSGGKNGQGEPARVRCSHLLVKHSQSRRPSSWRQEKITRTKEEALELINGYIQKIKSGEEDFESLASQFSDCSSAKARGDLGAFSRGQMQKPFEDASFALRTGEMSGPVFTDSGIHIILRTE
# PGK inhibitor: qHTS Assay to Find Inhibitors of Phosphoglycerate Kinase | Phosphoglycerate kinase, glycosomal (Trypanosoma brucei brucei), P07378 | PGK/GAPDH coupled, Kinase-Glo luminescence, 60 min | Potency, µM (doses to about 57.5 µM), without a hit: top-dose activity change, negative = inhibition, most hits filed as inhibitors | AID 602233, 2012 | hit rate 0.043% among 380,000; also: % is scaled to controls: 0 for no effect and ±100 for the full control effect; nearly all actives have a fitted effect of over 60% in size
#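 Recombinant glycosomal PGK reaction used 1,3-bisphosphoglycerate generated in-well by GAPDH (100nM final) in 100mM TEA pH 7.6, 5mM MgCl2, 0.01% Tween-20. After 60 minutes at room temperature, ATP was read by Kinase-Glo Plus luminescence end-point.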
# ERG Ets-DNA blk: qHTS for Small Molecule Inhibitors of the ERG Ets/DNA interaction; Transcriptional regulator ERG (Homo sapiens), P11308; fluorescence polarization, His-ERG Ets domain / labelled DNA; Potency, µM (titrated, usually from 76.9 µM), for the others: at the highest dose FP activity, negative = inhibition, usual class: inhibitors; hit rate 0.028% among 370,000; active = well fitted inhibition curve with a large enough effect in the polarisation, with a control signal flat; inconclusive = small, poorly fitted or top-dose-only effect, or effect the other way, or a change in a side signal; inactive = no such curve, though single readings can be large or run the other way; the % refers to the polarisation;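 also: polarization taken with two DNA probes labelled with fluorescein and Texas red; % of control where 0% means no effect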
# Target sequence (P11308 whole entry, looked up, the tested form may be a part): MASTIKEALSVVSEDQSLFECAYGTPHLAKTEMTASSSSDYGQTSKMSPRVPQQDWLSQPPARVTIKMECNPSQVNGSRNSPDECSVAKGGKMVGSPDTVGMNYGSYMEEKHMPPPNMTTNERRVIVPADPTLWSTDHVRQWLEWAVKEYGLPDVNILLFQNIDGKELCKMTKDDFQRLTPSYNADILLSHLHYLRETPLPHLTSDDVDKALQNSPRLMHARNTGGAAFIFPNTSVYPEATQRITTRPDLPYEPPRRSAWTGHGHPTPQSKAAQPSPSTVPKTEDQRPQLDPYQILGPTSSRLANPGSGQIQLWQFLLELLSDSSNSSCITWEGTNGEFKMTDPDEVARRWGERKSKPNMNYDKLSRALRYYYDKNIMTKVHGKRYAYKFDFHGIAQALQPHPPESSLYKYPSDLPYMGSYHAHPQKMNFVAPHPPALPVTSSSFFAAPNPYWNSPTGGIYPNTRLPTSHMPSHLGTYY
#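 His-tagged ERG Ets domain (1 uM in the protein solution; 300mM KCl, 50mM Tris-HCl, 1mM EDTA, 1mM DTT, pH 7.5) received compound, then a probe mix of 5 nM fluorescein-DNA and 100nM Texas-615-DNA. Fluorescence polarization was read for both dyes.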
# Tb PFK inh-1: qHTS Assay to Find Inhibitors of T. brucei phosphofructokinase; T. brucei PFK, ADP-Glo luminescence; Potency, µM (doses to about 57.5 µM), for inactives: at the highest dose activity, negative = inhibition, usual class: inhibitors; hit rate 0.17% among 330,000; AID 485367, 2010;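 also: 0% = uninhibited 1x PFK enzyme wells and -100% = no-enzyme wells; nearly all actives have a fitted effect of over 60% in size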
#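 PFK 1.25 nM, F6P 0.5 mM, ATP 0.1 mM, 0.1 M TEA pH 8.0, 5 mM MgCl2, 0.01% Tween20, 0.1% BSA; 45 min RT. ADP-Glo readout. qHTS titration up to 57 uM; curves fitted, compounds curve-classed.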
# Tb PFK KinaseGlo: Tb PFK orthogonal confirmatory assay using ATP depletion (Kinase-Glo Plus) as an alternative measure of Tb PFK activity: Hit Validation | Potency, µM (series often up to 57.5 µM), for the others: top-dose inhibition | Tb PFK enzyme, ATP depletion, Kinase-Glo Plus luminescence | AID 504636, 2011 | hit rate 47% among 1,100 | shares compounds with Tb PFK inh-1; calls by dose curve; also: nearly all actives have a fitted effect of over 60% in size
# Tb PFK inh-2: Inhibitors of T. brucei phosphofructokinase: Hit Validation | shares compounds with Tb PFK inh-1 | purified T. brucei PFK, ADP-Glo luminescence, 45 min | Potency, µM (doses to about 57.5 µM), for the others: at the top dose activity change, negative = inhibition, usual class: inhibitors | hit rate 41% among 1,100;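 also: plate controls were full PFK enzyme control for no effect and no enzyme control for full effect; nearly all actives have a fitted effect of over 60% in size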
# Starred values were filed as active, the others as inactive; i = inactive; ? = inconclusive; . = not tested or not shown; [ ] = another dose, or the depositor's remark. Hits are enriched below; roughly 0.25% of the tested compounds scored in any of these assays. Unless noted, calls follow the shape of the dose curve; as a rule, active = well fitted curve in the direction sought with a large enough effect; inconclusive = small, poorly fitted or top-dose-only effect, or another doubt; inactive = no such curve, though single readings can be large; an effect the other way counts as inactive or inconclusive. Potency is read from the fitted curve at half-maximal effect.
SMILES,BCR signal inh,Pin1 inhibitor,PGK inhibitor,ERG Ets-DNA blk,Tb PFK inh-1,others
Cc1cccc(Cn2c(=O)n(-c3ccc(CC(=O)NCc4ccco4)cc3)c(=O)c3sccc32)c1,5µM*,24%,-8%,-6%,0%,
COc1ccc(C(=O)O/N=C(\C)c2ccccc2)cc1,5%,3%,22µM*,-5%,-13%,
CCOC(=O)C1CCN(c2nc3ccccc3nc2C(C#N)C(=O)NCCc2ccccc2)CC1 (stereo unspecified),?,.,.,.,9.5µM*,
O=[N+]([O-])c1cccc(CN2C(COCc3ccccc3)CCC=CS2(=O)=O)c1 (stereo unspecified),.,-7%,.,.,.,
Cc1ccc(N2C(=O)NC(=O)/C(=C\c3ccoc3)C2=O)cc1,3%,?,-15%,43%,1%,
Cc1cccc(-c2ccc3ncnc(NCc4cccc(F)c4)c3c2)c1,0%,.,.,.,-2%,
O=C(NNC(=O)c1ccc2nonc2c1)Nc1ccc(Cl)cc1,18%,3%,0%,-6%,15µM*,Tb PFK KinaseGlo=?;Tb PFK inh-2=?
COC(=O)C1=C(C)NC(=O)/C1=C\c1ccco1,2%,-5%,-10%,-4%,3%,
Nn1c(SCC(=O)Nc2cccnc2Cl)nnc1-c1ccccc1,0%,-2%,-1%,18%,?,Tb PFK KinaseGlo=9.5µM*;Tb PFK inh-2=11µM*
CCCN1CNc2c(c(=O)[nH]c(=S)n2CCc2cc(OC)ccc2OC)C1,.,-2%,.,.,.,
CCOc1ccc(-c2cc(-c3nc(-c4ccc(C)cc4)no3)[nH]n2)cc1,.,1%,-2%,-5%,.,
O=C(O)c1ccccc1NS(=O)(=O)c1ccc(N/N=C/c2cccc(O)c2O)c([N+](=O)[O-])c1,.,.,8.9µM*,.,.,
COc1ccc(OC)c(N2C(=O)/C(=C/c3ccco3)C(=O)NC2=S)c1,3%,?,3.5µM*,35%,?,
CCC(=O)OCCNc1cc(Sc2nc3ccccc3s2)c2nonc2c1[N+](=O)[O-],-13%,?,-8%,-3%,2.7µM*,
COc1ccc(-c2nc3ccccc3n2Cc2ccccc2)cc1COc1ccc(NC(C)=O)cc1,.,14%,.,.,.,
CCCC(C)c1nnc(NC(=O)c2cc(C(=O)OC)cc([N+](=O)[O-])c2)s1 (stereo unspecified),-3%,-1%,-1%,4%,24µM*,Tb PFK KinaseGlo=6.7µM*;Tb PFK inh-2=15µM*
Cc1cc(NS(=O)(=O)c2ccc(NC(=O)COc3ccc(Br)cc3)cc2)nc(C)n1,0%,-3%,1%,15%,?,Tb PFK KinaseGlo=8.5µM*;Tb PFK inh-2=24µM*
COc1ccc(CN2CSC(=S)N(Cc3ccc(OC)cc3)C2)cc1,16µM*,2%,-10%,8%,-4%,
COc1ccccc1-n1c(=O)c(C#N)c(-c2ccc([N+](=O)[O-])cc2)c2cc(C(=O)c3cc(F)ccc3O)cnc21,?,0%,-12%,11µM*,3%,
CC1CCc2cc(F)cc3c2N1C(=O)C(C(=O)Nc1cnccn1)C3=O (stereo unspecified),.,-9%,.,.,.,
CC1=NOC(=O)/C1=C\c1ccc(-c2cccc(Cl)c2)o1,10%,0%,-5%,-3%,21µM*,Tb PFK KinaseGlo=6µM*;Tb PFK inh-2=11µM*
O=C(CSc1nc2ccccc2n1CCc1ccccc1)c1ccc(O)c(O)c1,1%,.,7.9µM*,-3%,-24%,
O=[N+]([O-])c1ccc(NCc2ccc3c(c2)OCO3)cc1,0%,0%,-9%,-1%,6µM*,Tb PFK KinaseGlo=4.8µM*;Tb PFK inh-2=12µM*
CN(C)c1ccc(/C=C/[N+](=O)[O-])cc1,-1%,21%,-1%,8%,-5%,
O=C(Cc1cccc2ccccc12)NC(=S)Nc1cccc(C(=O)O)c1,1%,-5%,-2%,3%,-3%,
SMILES,BCR signal inh,Pin1 inhibitor,PGK inhibitor,ERG Ets-DNA blk,Tb PFK inh-1,others
COc1cccc(-c2nnc3n2N=C(c2c(OC)cccc2OC)CS3)c1,.,1%,.,.,.,
CN1C(C(=O)c2ccccc2)=C(NC(=O)c2ccccc2Br)c2ccccc2S1(=O)=O,.,39%,2%,-4%,.,
Cc1ccc(NS(=O)(=O)c2cccc(F)c2)cc1C,.,3%,.,.,.,
O=C(O)CSC1=NS(=O)(=O)c2ccccc21,.,-5%,.,.,.,
c1nc(NCc2ccoc2)c2cc(-c3ccc4c(c3)OCO4)ccc2n1,.,13%,.,.,.,
O=C(N/N=C/c1ccc2c(c1)OCO2)C1COc2ccccc2O1 (stereo unspecified),-3%,-1%,.,.,?,Tb PFK KinaseGlo=19µM*;Tb PFK inh-2=21µM*
O=C(CSC1=NS(=O)(=O)c2cc(Cl)ccc2N1)Nc1cccc(F)c1,?,-16%,-1%,13%,?,Tb PFK KinaseGlo=24µM*;Tb PFK inh-2=?
C=C(C)C(=O)Nc1cccc(C2=NOC3(C2)C[C@@H](C(N)=O)N(C(=O)c2cc([N+](=O)[O-])cc([N+](=O)[O-])c2C)C3)c1 (stereo partly specified),1%,?,11µM*,-3%,?,
COc1cccc(CN2C(=O)c3ccccc3NC2c2ccc(OC)c(COc3ccc(NC(C)=O)cc3)c2)c1 (stereo unspecified),.,6%,.,.,.,
C=C(C)C(=O)Nc1cccc(C2=NOC3(C2)C[C@H](C(N)=O)N(C(=O)c2ccccc2)C3)c1 (stereo partly specified),-8%,50%,11µM*,-11%,-29%,
COc1ccc(Nc2nc(C)cc(=O)[nH]2)cc1,19%,13%,-7%,15%,12µM*,Tb PFK KinaseGlo=13µM*;Tb PFK inh-2=24µM*
O=C1C2=C(C(=O)c3ccccc31)C1O[C@](CCCCN3C(=O)c4ccccc4C3=O)(Cc3c1ccc1ccccc31)O2,?,.,.,.,3%[11.5 µM],
Cn1cccc1/C=C1/SC(=S)N(CC(=O)O)C1=O,4%,?,-2%,7%,?,Tb PFK KinaseGlo=-28%;Tb PFK inh-2=?
CC(/C=C1\SC(=S)N(CCC(=O)Nc2ccc(O)cc2)C1=O)=C\c1ccccc1,?,23%,i,54%,1%,
CCC(=O)OCCNc1cc(Sc2nc3ccccc3[nH]2)c2nonc2c1[N+](=O)[O-],?,40%,-10%,15%,?,Tb PFK KinaseGlo=6µM*;Tb PFK inh-2=9.5µM*
CC(NC(=O)c1ccco1)C(=O)N1CCN(c2cccc(C(F)(F)F)c2)CC1 (stereo unspecified),-3%,0%,i,-3%,?,Tb PFK KinaseGlo=14%;Tb PFK inh-2=-10%
C/C=C\C(=O)Nc1cccc(C2=NOC3(C2)C[C@@H](C(N)=O)N(C(=O)C2(C)CC2)C3)c1 (stereo partly specified),-8%,0%,-6%,-7%,1%,
CCc1ccc(S(=O)(=O)Nc2ccc(O)c3c(=O)cc(-c4ccccc4Cl)oc23)cc1,1%,?,6%,4%,0%,
O=[S+]([O-])(c1ccc2c(c1)OCCO2)N1CCN([S+](=O)([O-])c2c(O)cc(F)cc2F)CC1,.,2%,.,.,.,
